The panel holds about 83,000 compounds, 20% with a hit somewhere; the sample as a whole holds those more often.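 A percent growth of 40 corresponds to 60% growth inhibition; 0 means no net growth; -100 means all cells died. Active threshold: below 10.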 Values without a mark were called inactive.

This experiment concerns HL-60(TB) leukemia. Nature of the experiment: NCI-60 one-dose screen, 48 h (100 = growth as untreated, 0 = no growth, -100 = all killed). As to conditions: 10 µM unless noted.
As to `COc1ccc(/C=C/c2c(C(=O)/C=C/c3cccs3)c(C)nc3ccccc23)cc1`, the growth was 69.6%.

Take `O=C1/C(=C/c2ccccc2)CCc2nc3ccccc3c(/C=C/c3ccc(Cl)cc3)c21`: the growth was 83.2%.

Consider `Cc1cc(=NO)cc(C)n1O`, for which the growth is 81.6%.

Values taken from PubChem BioAssay (NCI).
